# Ub-GFP proteasome – proteasome inhibitors stabilizing ubiquitin-GFP reporter; 67,000 tested, under 10 active; Ubiquitin-GFP reporter cells, proteasome inhibition, GFP fluorescence; response scale: untreated = 0%, 10 µM MG-132 = 100%; Potency, µM (series often up to 45.9 µM), for the others: at the top dose activation (GFP accumulation), hits mostly activators; active = well fitted activation curve with a large enough effect, not every such curve was filed as active; inconclusive = small, poorly fitted or top-dose-only effect, or another doubt; inactive = no such curve, though single readings can be large or run the other way; note: potency is the fitted concentration of half-maximal effect
#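 U2OS Ub(G76V)-GFP reporter; O/N plating, 0.5% FBS; cpd 46 uM–2.9 nM, 4 h, 37 °C; GFP+ cell count, 488/515 nm; norm. to basal vs 10 uM MG-132; CRC fit.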
# Hsp90 Hop PPI – changes Hsp90-Hop TPR2A binding signal, up or down; 71,000 compounds, 0.44% hits; Potency, µM (top dose mostly 57 µM), inactives show at the highest dose activity change, negative = inhibition; AID 595; AlphaScreen TPR2A-His6 binding biotin-Hsp90 C-terminal peptide; active = well fitted curve in either direction with a large enough effect; inconclusive = small, poorly fitted or top-dose-only effect, or another doubt; note: potency is the fitted concentration of half-maximal effect; % is set by controls: 0 for no effect and ±100 for the full control effect
# USP2a inh – blocks human ubiquitin-specific protease USP2a. O75604. USP2a enzymatic assay, qHTS inhibition. Potency, µM (doses to about 38.3 µM), inactives show at the highest dose activity change, negative = inhibition, usual class: inhibitors. 60,000 compounds, 0.1% hits; note: potency is the fitted concentration of half-maximal effect; nearly all actives have a fitted effect of over 60% in size
#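 20 nM USP2 core + cpd, 30 min RT; add 20 nM Ub-PLA2/20 uM NBD C6-HPC; read Ex460/Em535 at 0 h and 2.5 h. Normalized to NEM; qHTS curve fit/classification.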
# GBA mod – alters purified human glucocerebrosidase activity. P04062. purified enzyme, resorufin glucoside fluorescence (screen aimed at inhibitors), 20 min. Potency, µM. 48,000 compounds, 1.1% hits. AID 360; in the data active = potency below about 15 µM; inconclusive = mostly about 16 µM to 33 µM;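 note: potency is the fitted concentration of half-maximal effect; the screen sought inhibitors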
# Target sequence (P04062 whole entry, looked up): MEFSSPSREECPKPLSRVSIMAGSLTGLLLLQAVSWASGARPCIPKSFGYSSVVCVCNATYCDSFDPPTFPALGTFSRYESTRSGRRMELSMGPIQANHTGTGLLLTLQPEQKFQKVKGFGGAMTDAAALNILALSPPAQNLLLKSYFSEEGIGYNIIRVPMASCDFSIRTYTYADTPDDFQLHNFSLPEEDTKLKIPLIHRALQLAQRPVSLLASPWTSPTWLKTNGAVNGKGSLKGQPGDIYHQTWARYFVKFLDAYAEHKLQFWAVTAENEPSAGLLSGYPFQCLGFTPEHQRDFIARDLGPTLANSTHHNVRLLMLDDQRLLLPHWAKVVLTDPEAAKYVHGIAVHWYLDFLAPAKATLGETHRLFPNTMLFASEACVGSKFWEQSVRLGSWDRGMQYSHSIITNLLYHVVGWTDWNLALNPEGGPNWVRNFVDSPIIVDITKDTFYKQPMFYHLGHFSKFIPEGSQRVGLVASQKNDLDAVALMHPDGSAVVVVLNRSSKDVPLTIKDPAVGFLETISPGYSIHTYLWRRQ
#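 Compounds titrated against 0.2 nM normal enzyme, 30 uM resorufin beta-D-glucopyranoside substrate, citrate/phosphate buffer with taurocholate and tween-20, pH 5.9. Reaction ran 20 min at room temperature; fluorescence (Ex 548/Em 600) gave AC50.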
# GFP derepression – derepresses silenced GFP locus in mouse C127i cells; mouse C127i GFP locus derepression, cytometry, 30 h; 68,000 compounds, 0.09% hits; AID 597; Potency, µM (top dose mostly 46.1 µM), inactives show at the top dose GFP derepression (activation); note: % of control where 0% means no effect
#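 Murine C127i mammary cells carrying a silenced, stably integrated CMV-driven GFP reporter were treated with compound for 30 hours at 37 C. After PBS washes, GFP-positive cells were counted by laser-scanning microplate cytometry.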
# HBB splicing – modulators of hemoglobin beta chain splicing; HBB splicing reporter cell assay, activation; EGFP reporter with mutant IVS2-654 intron; response scale: normalised to 500 nM splice-correcting PNA; Potency, µM (titrated, usually from 46.1 µM), without a hit: top-dose activation, actives largely listed as activators; 65,000 compounds, 0.06% hits; AID 925; note: potency is the fitted concentration of half-maximal effect; 0% is about no effect
#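 HeLa cells stably expressing EGFP interrupted by mutant beta-globin intron 2 (IVS2-654), 500/well in 2% FCS. Treated with compound for 2 days at 37C. Splicing correction scored as total well GFP intensity (488 nm excitation, 500-520 nm emission); 500 nM antisense PNA served as control.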
# Hsp90-TPR2A inh – confirmation and counter-screen of Hsp90 TPR2A co-chaperone interaction disrupters; shares compounds with Hsp90 Hop PPI; AlphaScreen TPR2A-His6 / biotin-Hsp90 peptide binding; activity, negative = inhibition, % at 40 µM or 46 µM, hits read low; 45 compounds, 100% hits;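 active = compound lowering the Hsp90 and TPR2A binding signal, whether or not the linker counterscreen also flagged it as an artifact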
# * marks the source's active call; other numbers are inactive results; i = inactive; ? = inconclusive; . = not tested or not shown; ! = a repeat was not active; [ ] = remark or other dose. Rows were chosen to be rich in hits. Some 1.1% of all compounds tested hit in one or more screens of this group. Unless noted, calls come from the whole dose curve; as a rule, active = well fitted curve in the direction sought with a large enough effect; inconclusive = small, poorly fitted or top-dose-only effect, or another doubt; inactive = no such curve, though single readings can be large; an effect the other way counts as inactive or inconclusive.
SMILES,Ub-GFP proteasome,Hsp90 Hop PPI,USP2a inh,GBA mod,GFP derepression,HBB splicing,others
Cc1nc(NCC2CCCO2)c2oc3ccccc3c2n1 (stereo not drawn),-6.0%,3.5%,-2.6%,>76.9,4.3%,-2.5%[57.5 µM],
Nc1cc2c(nc3c4ccccc4c(N)cc3[n+]2-c2cccc3ccccc23)c2ccccc12 (tested in a mixture with another compound),6.3%[9.17 µM],2.51µM*,.,.,0.0%[9.22 µM],5.3%[9.22 µM],
CCOC(=O)CCCCC(=O)c1[nH]c(=O)[nH]c1CN1CCOCC1,6.3%,2.51µM*,-1.0%,>76.9,2.7%,-0.2%,Hsp90-TPR2A inh=-98.6*[alpha-screen platform artifact]
Cc1nn(Cc2ccc(C(=O)Nc3nccs3)cc2)c(C)c1Cl,6.3%,-3.6%,20.9%,13.7*,-2.2%,3.6%[57.5 µM],
CCCn1c(-c2ccc(F)cc2)nc2c(NCCCN(CCO)CCO)nc(C)nc21,-3.6%,-0.1%,.,.,.,-0.5%,
O=C(c1cc2c(=O)oc3ccccc3c2s1)N1CCN(c2ncccn2)CC1,13.1%,2.1%,1.5%,>76.9,0.1%,0.7%,
COc1ccccc1-c1cc(C(=O)NCc2cccs2)no1,-8.0%,2.5%,-10.7%,.,0.0%,8.2%,
COCc1nnc(NC(=O)c2ccc(NC(=O)C(C)C)cc2)s1,7.4%,-0.2%,-0.1%,0.538*,-1.2%,.,
Cc1cc(N)c2ccccc2[n+]1CCCCCCCCCC[n+]1c(C)cc(N)c2ccccc21,-1.2%,?,-25.3%,.,1.4%,-2.0%[20.6 µM],
O=C(O)C(Cc1cccs1)C(=O)O,-1.1%[9.17 µM],-1.4%[11 µM],.,.,-3.4%[9.22 µM],2.7%[9.22 µM],
CCOC(=O)CCCCC(=O)c1[nH]c(=O)[nH]c1CSc1nc(C)cc(=O)[nH]1,0.0%,1µM*,9.9%,>76.9,2.7%,0.6%,Hsp90-TPR2A inh=-99.6*[alpha-screen platform artifact]
CCCC12CN3CC(C)(CN(C1)C3c1ccc(OC)cc1)C2=O (stereo not drawn),2.5%,3.4%,-3.1%,.,1.1%,-0.6%,
O=C(CN1CCC(c2nc3ccccc3[nH]2)CC1)Nc1ccc2c(c1)OCO2,-6.6%,-5.9%,22.3%,13.7*,-2.6%,.,
Cn1cccc1C(=O)N1CCC2(CCN(Cc3nccs3)CC2)CC1,8.4%,-7.6%,2.8%,.,-2.3%[9.22 µM],2.5%,
COc1ccc(-c2ccc(-c3noc(-c4ccccc4)n3)c(OC)n2)cc1,0.1%,1.6%,36.9%,4.95*,0.0%,1.7%[57.5 µM],
N=C(N)SCCCN,-0.4%[9.17 µM],-1.0%[11 µM],.,.,-3.4%[9.22 µM],2.4%[9.22 µM],
CCOc1ccc(C(=O)CCNC(Cc2cnc[nH]2)C(=O)O)cc1 (stereo not drawn),20.3%[9.17 µM],?,5.6%[7.66 µM],.,-1.5%,2.8%[0.0738 µM],Hsp90-TPR2A inh=-92.7*[alpha-screen platform artifact]
COc1ccc2nc(N3CCCCC3)c(C#N)cc2c1,5.7%,25.1µM*,-2.0%,.,-2.3%,.,
CCN(CC)CCC[C@H](C)Nc1c2ccc(Cl)cc2nc2ccc(OC)cc12,3.1%[20.5 µM],1.8%[26 µM],36.2%[17.1 µM],.,12.6µM*!,12.6µM*,
COc1cccc(Nc2ncc3nc(-c4ccc(Cl)cc4)c(=O)n(C[C@H]4CCCO4)c3n2)c1,7.1%,-1.6%,202.5%,.,7.6%[9.22 µM],?,
CCOC(=O)CCCCC(=O)c1[nH]c(=O)[nH]c1CSc1nc2ccccc2[nH]1,0.0%,2.51µM*,10.7%,>76.9,1.7%,-0.1%,Hsp90-TPR2A inh=-99.6*[alpha-screen platform artifact]
Nc1nc2n[nH]nc2c(=O)[nH]1,20.4%[20.5 µM],1.2%[26 µM],-15.5%[17.1 µM],.,7.3%[20.6 µM],0.794µM*,
CCc1nnc(NC(=O)c2ccc(S(=O)(=O)NCC(C)C)cc2)s1,2.1%,0.8%,.,1.75*,0.0%,0.1%[57.5 µM],
CCc1c2c(nc3cccc(C(C)C)c13)-c1cccc(=O)n1C2,.,1.9%,.,.,.,1.2%,
Cc1ccc2oc(-c3cccc(NC(=O)C4CCCO4)c3)nc2c1 (stereo not drawn),5.3%,1.2%,31.5%,>76.9,-2.0%,-0.6%,

# Screening results: PubChem, National Center for Advancing Translational Sciences (NCATS)
